Records with an inconclusive call do not appear. The source holds several records for some structures; these can differ, active in one and inactive in another. Active and inactive are the calls of the source. Calls follow the shape of the dose curve; as a rule, active = well fitted inhibition curve with a large enough effect; inconclusive = small, poorly fitted or top-dose-only effect; inactive = flat fitted curve, though single readings scatter.

This is an account of results in PubChem BioAssay (NCATS).

Holding throughout (assay): qHTS profiling for inhibitors of Plasmodium falciparum proliferation (AID 504749); also: nearly all actives have a fitted effect of over 60% in size
Common to all, as to details: P. falciparum in erythrocytes, SYBR Green DNA, 72 h; series mostly up to 28.7 µM
A general note: qHTS replaces the single test concentration by a dilution series.

The subject of test [1] is CP211. Put shortly:
(§1)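 In a 72 h erythrocytic culture (37 C, humidified, 5% CO2) at 2.5% hematocrit and 0.3% starting parasitemia, compounds were tested; SYBR Green I in detergent lysis buffer stained parasite DNA overnight.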

The test system of test [2] is CP215. The method, boiled down:
as §1

Test [3] relates to CP217. The method, boiled down:
as §1

For test [4], the system named is CP237. Put shortly:
as §1

The subject of test [5] is CP238. The method, boiled down: as §1
The test system of test [6] is CP247. Put shortly:
as §1

Test [7] has as its system CP250. The method, boiled down:
as §1

Test [8] has as its system CP252. Put shortly:
as §1

Test [9] deals with CP256. The method, boiled down: as §1
Test [10] has as its system CP203. The method, boiled down: as §1
Potency is read from the fitted curve at half-maximal effect.

`O=C1CN(O)C(c2ccccc2)=c2cc(Cl)ccc2=N1`: the Potency result in test [1], in [2], in [3], in test [4], in test [5] and in test [6] was “inactive” in each case. Moreover, the Potency entry in test [7], in test [8] and in test [9] was “inactive” throughout.

For the compound `O=C(O)C(Cl)(Cl)Cl`, the Potency result in test [10], in [1], in test [2], in [3], in test [4] and in test [5] was “inactive” in each case. Also, the Potency result in [6], in [7], in test [8] and in [9] was “inactive” each time.

As to `CCC(C)(S(=O)(=O)CC)S(=O)(=O)CC`, the Potency entry in test [10], in test [1], in [2], in test [3], in test [4] and in test [5] was “inactive” each time. Also, the Potency result in [6], in [8] and in test [9] was “inactive” throughout.

In the case of `CCCCNCC(O)c1ccc(O)cc1` (stereo not given), the Potency entry in [1], in test [2], in test [3], in [4], in test [5] and in test [6] was “inactive” throughout. For the same compound, the Potency result in [7], in test [8] and in test [9] was “inactive” throughout.

As to `C[C@H]1CC[C@@H]2[C@@H](C)[C@H]3[C@H](C[C@H]4[C@@H]5CC=C6CC(O[C@@H]7O[C@H](CO)[C@H](O)[C@H](O[C@@H]8O[C@H](CO)[C@@H](O)[C@H](O)[C@H]8O)[C@H]7O[C@H]7O[C@@H](C)[C@H](O)[C@@H](O)[C@H]7O)CC[C@]6(C)[C@H]5CC[C@]34C)N2C1` (stereo not given in full), the Potency entry in [1], in [2], in test [3], in test [4], in test [5] and in test [6] was “inactive” each time. Moreover, the Potency entry in test [7] and in [8] was “inactive” throughout.

On to `CCC1(c2ccccc2)C(=O)NC(=O)N(C)C1=O` (stereo not given), for which the Potency result in test [10], in test [1], in [3], in test [4], in [5] and in test [6] was “inactive” throughout. The Potency result in test [7], in test [8] and in [9] was “inactive” in each case.

Take `N#CC1(N2CCCCC2)CCCCC1`: the Potency result in [1], in test [2], in [3], in [4], in test [5] and in [6] was “inactive” each time. Also, the Potency result in [7], in test [8] and in test [9] was “inactive” each time.

Turning to `C=CCN1CC[C@]23c4c5ccc(O)c4O[C@H]2[C@@H](O)C=C[C@H]3[C@H]1C5`, the Potency entry in test [10], in test [1], in [2], in test [3], in test [4] and in test [5] was “inactive” each time. In addition, the Potency result in test [7], in [8] and in test [9] was “inactive” in each case.

For `C[C@H]1CCC[C@H](O)CCCCCc2cc(O)cc(O)c2C(=O)O1`, the Potency result in test [10], in [1], in test [5], in test [6], in test [8] and in [9] was “inactive” each time.

In the case of `CC(=O)OO`, the Potency result in [10], in test [1], in test [2], in test [3], in test [4] and in test [5] was “inactive” throughout. Further, the Potency result in test [6], in test [7], in test [8] and in [9] was “inactive” each time.

On to `O=[N+]([O-])c1ccc(F)c([N+](=O)[O-])c1`, for which the Potency entry in test [1], in [2], in test [3], in test [4], in test [5] and in test [6] was “inactive” each time. In addition, the Potency result in [7], in test [8] and in test [9] was “inactive” in each case.

As for `C=CCN1CCC23c4c5ccc(O)c4O[C@H]2C(=O)CC[C@@]3(O)C1C5` (stereo not given in full), the Potency result in test [1], in [2], in [3], in test [4], in test [5] and in test [6] was “inactive” each time. For the same compound, the Potency entry in [7], in test [8] and in [9] was “inactive” in each case.

Turning to `COCC(C)N(C(=O)CCl)c1c(C)csc1C` (stereo not given), the Potency entry in [10], in [1], in test [2], in test [3], in [4] and in test [5] was “inactive” in each case. Moreover, the Potency result in test [6], in [7], in test [8] and in test [9] was “inactive” each time.

For `CC(C)CCON=O`, the Potency entry in test [1], in test [2], in test [3], in test [4], in [5] and in [6] was “inactive” each time. Also, the Potency entry in [7], in test [8] and in test [9] was “inactive” in each case.

For the compound `COc1ccc(OC)c(C(O)C(C)N)c1` (stereo not given), the Potency result in test [1], in [2], in test [3], in test [4], in test [5] and in test [6] was “inactive” each time. Moreover, the Potency entry in [7], in test [8] and in test [9] was “inactive” throughout.

Regarding `CN1c2ccccc2C(NCCCCCCC(=O)O)c2ccc(Cl)cc2S1(=O)=O` (stereo not given), the Potency entry in [10], in test [1], in [2], in test [3], in test [4] and in test [5] was “inactive” throughout. The Potency entry in [6], in test [7], in test [8] and in [9] was “inactive” throughout.

On to `COC([CH2][Hg])CNC(=O)c1ccccc1OCC(=O)O` (stereo not given), for which the Potency result in test [1], in test [2], in test [3], in test [4], in test [5] and in test [6] was “inactive” in each case. The Potency result in test [7], in test [8] and in [9] was “inactive” in each case.

For the compound `CCC(=O)O[C@@](Cc1ccccc1)(c1ccccc1)[C@@H](C)CN(C)C`, the Potency entry in [10], in test [2], in test [3], in test [4], in [5] and in [6] was “inactive” each time. In addition, the Potency entry in [7], in [8] and in [9] was “inactive” in each case.

For the compound `O=c1[nH]c(=O)n(Cl)c(=O)n1Cl`, the Potency entry in test [10], in [1], in test [3], in test [4], in test [5] and in test [6] was “inactive” in each case. For the same compound, the Potency result in [7], in test [8] and in test [9] was “inactive” each time.

In the case of `O=CC=O`, the Potency entry in [1], in test [2], in [3], in test [4], in [5] and in test [6] was “inactive” in each case. Also, the Potency result in [7], in test [8] and in test [9] was “inactive” each time.

For the compound `C#CC(C)(O)CC` (stereo not given), the Potency result in test [1], in test [2], in [3], in [4], in test [5] and in [6] was “inactive” each time. For the same compound, the Potency entry in test [7], in [8] and in test [9] was “inactive” in each case.

Turning to `Cc1sc2ccccc2c1CC1=NCCN1`, the Potency entry in test [10], in [1], in test [2], in [3], in [5] and in test [6] was “inactive” each time. In addition, the Potency result in test [7], in test [8] and in test [9] was “inactive” in each case.

On to `CC(C)(C)c1cc(O)ccc1O`, for which the Potency in test [10] is 15.1 µM (active); in [1] it was 12 µM (active) and inactive; in test [2] it was 10.7 µM (active); in [3], 8.91 µM (active); in test [4] it was 6.31 µM (active); in test [5], 10 µM (active). The Potency was 4.47 µM (active) in test [6]; 7.94 µM (active) in [7]; 8.91 µM (active) and inactive in test [8]; 11.2 µM (active) in test [9].

With `c1ccc2cc(CC3=NCCN3)ccc2c1`, the Potency entry in test [1], in test [2], in test [3], in test [4], in test [5] and in test [6] was “inactive” throughout. Besides, the Potency result in [7], in test [8] and in test [9] was “inactive” in each case.

Consider `O=c1c2ccccc2[se]n1-c1ccccc1`, for which the Potency entry in test [10], in test [2], in test [8] and in test [9] was “inactive” each time.

As for `c1csc(C2(N3CCCCC3)CCCCC2)c1`, the Potency result in test [10], in [1], in [2], in [3], in [5] and in test [6] was “inactive” throughout. Further, the Potency entry in [7], in test [8] and in test [9] was “inactive” in each case.
